In all, about 33,000 sequences were measured (“E-score (-0.5 to 0.5)”: median about -0.043, highest 2% from about 0.37 on). The sample holds the highest values, similar sequences and a random draw of the others, so the mix is not that of the screen.
biological target: T1, Upc2 (UniProt Q12151); test: PBM E-score (8-mer binding enrichment) (E-score (-0.5 to 0.5)); higher = stronger / more preferred TF binding; conditions: protein concentration: 200 nM; construct: GST-full length
T1 sequence: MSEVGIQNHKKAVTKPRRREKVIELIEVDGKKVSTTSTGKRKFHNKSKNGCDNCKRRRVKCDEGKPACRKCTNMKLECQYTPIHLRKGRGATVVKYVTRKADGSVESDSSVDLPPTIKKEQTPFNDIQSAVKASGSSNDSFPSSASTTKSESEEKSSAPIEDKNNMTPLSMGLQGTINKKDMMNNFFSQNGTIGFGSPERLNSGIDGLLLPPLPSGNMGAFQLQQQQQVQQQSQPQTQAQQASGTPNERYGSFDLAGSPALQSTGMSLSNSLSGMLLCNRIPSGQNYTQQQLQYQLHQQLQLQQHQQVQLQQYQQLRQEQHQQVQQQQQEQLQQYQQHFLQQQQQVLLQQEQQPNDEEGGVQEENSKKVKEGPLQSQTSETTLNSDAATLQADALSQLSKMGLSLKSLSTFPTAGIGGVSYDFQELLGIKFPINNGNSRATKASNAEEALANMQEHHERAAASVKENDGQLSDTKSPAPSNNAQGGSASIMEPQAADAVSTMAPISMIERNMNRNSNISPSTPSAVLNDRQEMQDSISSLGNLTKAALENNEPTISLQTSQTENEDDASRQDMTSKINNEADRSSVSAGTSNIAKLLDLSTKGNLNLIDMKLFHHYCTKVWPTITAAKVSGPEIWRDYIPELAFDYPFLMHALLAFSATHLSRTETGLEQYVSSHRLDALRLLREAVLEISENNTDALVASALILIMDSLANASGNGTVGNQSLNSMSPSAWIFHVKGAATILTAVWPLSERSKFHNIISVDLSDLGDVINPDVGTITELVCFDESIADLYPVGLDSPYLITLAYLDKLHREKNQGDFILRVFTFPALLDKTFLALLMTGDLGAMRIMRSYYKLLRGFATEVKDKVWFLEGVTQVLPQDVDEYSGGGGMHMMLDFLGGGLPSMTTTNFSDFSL
Description: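 Universal 'all 10-mer' protein binding microarrays (Agilent AMADID 015681) probed with GST-tagged S. cerevisiae TFs (full-length or DBD) made by in vitro transcription/translation (PURExpress), about 100-200 nM. Bound TF was detected with fluorescent anti-GST. Each ungapped 8-mer (which stands for itself and its reverse complement) is scored by the PBM enrichment score (E-score), a modified Wilcoxon-Mann-Whitney statistic from -0.5 to +0.5, computed with the Universal PBM Analysis Suite. Scale: above 0.35 generally sequence-specific binding.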

Point of comparison: CAGTGTCC, “PBM E-score” value -0.141. Against it:
- AGAGGCCT — higher, -0.0685
- TCATGAAA — higher, 0.0303
- ACCACTGG — higher, -0.0523
- AAAAGCGA — higher, 0.175
- GGATCTTA — higher, 0.146
- CTACGAGC — higher, 0.393
- ATACGAGG — higher, 0.487
- GTACGCGA — higher, 0.347
- CGACGAGC — higher, 0.0758
- ACACGAGG — higher, 0.248
- AGACGAGG — higher, 0.215
- AGACGAGA — higher, 0.184
- CTACGAGA — higher, 0.359
- CCACGAGC — higher, -0.0694
- GTCCGAGA — higher, 0.205
- GTACGAGA — higher, 0.472
- ATACGAGA — higher, 0.482
- GCAGTTTA — higher, 0.0629
- ACTCTTAG — lower, -0.149
- ACTCTGGG — lower, -0.181
- GGAGTCCC — lower, -0.172
- CGTAACCA — higher, 0.223
- CACAGTGA — higher, -0.0917
- ACCCTCTG — lower, -0.236
- ACACGAGC — higher, 0.273
- AGACGAGC — higher, 0.206
- ATACGAGC — higher, 0.489
- AAACTGAC — higher, -0.0907
- CGGGACCC — lower, -0.177
- GCTGTGAC — higher, 0.111
- ACATACGT — higher, 0.239
- ACATACGC — higher, 0.281
- TCATACGA — higher, 0.469
- TCATACCA — higher, -0.0495
- GCATACGC — higher, 0.296
- TCATACAA — higher, 0.0325
- GCATACGA — higher, 0.47
- ACATACGA — higher, 0.476
- GCATACAA — higher, -0.0164
- CTAATGTC — lower, -0.171
- AGATAAGA — higher, 0.0794
- GGCTGATA — higher, -0.0951
- CCTGAAGC — lower, -0.175
- AATGGTGT — higher, -0.0602
- CGTTGCTA — higher, 0.0827
- CTAGCCCA — lower, -0.335
- AAGAGGAC — lower, -0.242
- ACTATCAG — lower, -0.196
- CCTGAGAA — higher, -0.0858
- GAAACAAA — higher, 0.0262
- CAAACGAA — higher, 0.467
- CCAACGAA — higher, 0.109
- AAAACGAA — higher, 0.283
- GCAACGAA — higher, 0.314
- GAAACGAA — higher, 0.41
- CTAGCTTC — higher, -0.105
- GATCACAA — higher, -0.0358
- GAATGCCC — higher, 0.0462
- GCATACCA — higher, 0.00545
- ATTGTGCC — lower, -0.149
- AATCCATG — lower, -0.252
- CCGACGCG — higher, 0.16
- ACGACGCA — higher, 0.389
- ACGACTCA — higher, 0.29
- ACGACTCG — higher, 0.381
- GCGACGCA — higher, 0.108
- ACGACTCT — higher, 0.319
- ACGACGCT — higher, 0.361
- ACGACGCG — higher, 0.389
- ACGACGCC — higher, 0.306
- CGTCGGGC — lower, -0.231
- ATCAATCA — higher, 0.0322
- AAAATCCT — higher, 0.0605
- AGGTTACG — higher, 0.221
- CACGTAGA — higher, 0.0732
- GTAGTAGA — higher, -0.0548
- ATCGTAGC — higher, 0.356
- CTCGTAGA — higher, 0.404
- ATCGTAGA — higher, 0.337
- GACGTAGA — higher, 0.054
- CTCGTAGC — higher, 0.4
- CACGTAGC — higher, -0.0699
- GTCGTAGA — higher, 0.386
- GTGGGGCA — higher, -0.058
- AGCCAATC — higher, -0.0383
- TCCAGCCA — lower, -0.231
- AGTCTATA — higher, 0.0445
- ATGATCTA — higher, -0.00479
- AACGAGCC — higher, 0.449
- GACGAGCC — higher, -0.00056
- TCCGAGCA — higher, 0.176
- TACGAGCA — higher, 0.465
- AGCGAGCT — higher, 0.225
- ACCGAGCT — higher, 0.186
- AACGAGCT — higher, 0.438
- AGCGAGCG — higher, 0.281
- CACGAGCG — higher, 0.17
- AACGAGCG — higher, 0.442
- TGCGAGCA — higher, 0.21
- CACGAGCC — higher, 0.0758
- CGCCGCTC — higher, -0.0776
- AGTAACCA — lower, -0.164
- CGCCAGCA — lower, -0.169
- ATTGATAC — higher, 0.173
- GGCAACAA — higher, 0.0296
- GACGCCAA — higher, -0.0565
- AGTTGATA — higher, -0.0653
- GGGTGCAC — higher, -0.128
- CGCATAGA — higher, 0.158
- CACGAGCA — higher, -0.0761
- GACGAGCA — higher, 0.00509
- AACGAGCA — higher, 0.444
- CATGCTAA — lower, -0.2
- GAGGTTTA — higher, 0.0651
- ATTGGACA — higher, -0.0219
- AAACGGCA — higher, 0.37
- AAACGGCC — higher, 0.359
- GAACGGCA — higher, 0.27
- AAACGGCT — higher, 0.296
- CAACGGCA — higher, -0.0468
- AAACGGCG — higher, 0.401
- TAGAAACA — higher, 0.0409
- GAGTGTGA — higher, 0.156
- CGCCCAAG — higher, -0.0616
- ATCTAAGA — lower, -0.179
- GCAGTACC — higher, -0.124
- GAGCACAA — higher, -0.0319
- ACGAGCGC — higher, 0.347
- GCGAGCGA — higher, 0.226
- ACGAGCGA — higher, 0.379
- ACGAGCGT — higher, 0.386
- CCGAGCGA — higher, 0.193
- ACGAGCGG — higher, 0.369
- ACTCAGTA — higher, 0.18
- ATGGTGGG — lower, -0.278
- AACCTGTA — higher, 0.118
- ACACGAAC — higher, 0.216
- AGACGAAC — higher, 0.29
- GCACGAAC — higher, 0.25
- CCACGAAA — higher, -0.0902
- GAACGAAA — higher, 0.416
- CAACGAAC — higher, 0.257
- GAACGAAC — higher, 0.441
- AAACGAAC — higher, 0.471
- TGACGAAA — higher, 0.00712
- ATGCTGAA — lower, -0.151
- GTTGTGAA — higher, 0.00742
- GAAGCAGA — lower, -0.244
- CGCAGCCC — higher, -0.0774
- CGTACGGC — higher, 0.381
- AATACGGC — higher, 0.291
- CATACGGC — higher, 0.383
- CGTACGTC — higher, 0.338
- GGTACGGA — higher, 0.355
- AGTACGGC — higher, 0.299
- AGTACGGA — higher, 0.224
- CATACGGG — higher, 0.367
- CGTACGGA — higher, 0.382
- AGTTGGCA — higher, 0.0278
- CGTCGATA — higher, -0.028
- AAGCTACA — higher, -0.125
- CCGTCGCG — higher, 0.132
- GAAAAACC — higher, -0.037
- TCCTCAAA — lower, -0.24
- AGAGCCCG — higher, -0.0194
- CTGACGTA — higher, 0.164
- GTGAACTA — higher, 0.142
- CTGAACGC — higher, 0.121
- CTGAACTA — higher, -0.104
- CTGAACGA — higher, 0.472
- ATGAACGA — higher, 0.459
- GTGAACAA — higher, 0.128
- ATGAACGG — higher, 0.261
- GTGAACGA — higher, 0.453
- ATGAACGC — higher, 0.14

— the supplement of paper PMC3334620
